Where “and” joins values, the source holds several entries; their conditions need not be identical. Identical values can stand only once. Records with an inconclusive call do not appear. Entries that show only a call come without a potency. Where a structure was tested more than once in an assay, its records may differ in their call. Calls of active or inactive are those of the source. Calls come from the whole dose curve; as a rule, active = well fitted inhibition curve with a large enough effect; inconclusive = small, poorly fitted or top-dose-only effect; inactive = no such curve, though single readings can be large or run the other way.
Assay: NS1 protein of Zika virus - qHTS assay to identify small molecule inhibitors in human HEK 293 cells (AID 1347053); note: nearly all actives have a fitted effect of over 55% in size
Conditions: HEK293 ZIKV MR766 infection, NS1 TR-FRET, 24 h; series mostly up to 46.1 µM
From the text: National Center for Advancing Translational Sciences [NCATS]
Johns Hopkins University School of Medicine
The non-structural 1 (NS1) protein of zika virus is known to associate with the viral replication complex. This cell-based TR-FRET ZIKV NS-1 assay measures the increased NS-1 protein in human HEK 293 cells after a 24-hour Zika virus infection by a TR-FRET assay readout. A decrease in the Time-resolved fluorescence energy transfer (TR-FRET) signal in this assay by small molecule treatment indicates an inhibitory effect of the small molecule on the expression of Zika virus NS1 correlating with Zika virus replication.
HEK 293 cells were cultured in EMEM (ATCC, Cat. # 30-2003) medium with 10% fetal bovine serum (GE healthcare Life Sciences, Cat. # SH30071.03), and 1% Pen/Strep (Gibco, Cat. # 15140-122). Cells were seeded in the assay plate and incubated at 37 C with 5% CO2 for 20 hours. Compounds were added to cells and incubated for one hour before addition of ZIKV MR766 strain solution to cells (MOI = 0.5). After an incubation at 37 C for 24 hours, the reagent mixture of TR-FRET ZIKV NS1 assay using two anti-ZIKV NS1 antibodies was added to assay plates. The TR-FRET signals in assay plates were measured using an Envision plate reader (PerkinElmer). Data were normalized by using the cell-containing wells without ZIKV as a negative control (0% NS-1) and wells containing ZIKV infected cells as a positive control (100% NS-1 level).
In the case of `OC[C@H](Cc1ccccc1)Nc1nc(Oc2ccc3c(c2)CCC3)nc2c1ncn2Cc1ccc(-c2ccccc2)cc1`, the Potency is reported as 4.18 µM (active).
With `Nc1nc2[nH]cc(CCc3ccc(C(=O)N[C@@H](CCC(=O)O)C(=O)O)cc3)c2c(=O)[nH]1` the Potency was “inactive”.
With `CCOc1ccc(Cc2cc([C@@H]3O[C@H](CO)[C@@H](O)[C@H](O)[C@@H]3O)ccc2Cl)cc1` the Potency was “inactive”.
With `Nc1nc2c(ncn2COCCO)c(=O)[nH]1` the Potency was “inactive”.
For `CCc1ccc(CCOc2ccc(CC3SC(=O)NC3=O)cc2)nc1` (stereo not given), the Potency was “inactive”.
With `NC(=O)c1ccc(-c2nc(-c3ccc4c(c3)OCCO4)c(-c3ccccn3)[nH]2)cc1` the Potency was “inactive”.
In the case of `OC(CCN1CCCCC1)(c1ccccc1)C1CC2C=CC1C2` (stereo not given), the Potency is reported as “inactive”.
With `CC[C@H](Nc1ncnc2nc[nH]c12)c1nc2cccc(F)c2c(=O)n1-c1ccccc1` the Potency was “inactive”.
For `Cc1cnc(Nc2ccc(OCCN3CCCC3)cc2)nc1Nc1cccc(S(=O)(=O)NC(C)(C)C)c1`, the Potency was “inactive”.
For `CCOc1cc(C=C2C(=O)N(c3ccccc3)N=C2C)cc(Cl)c1OCC(=O)OC`, the Potency was “inactive”.
In the case of `CS(=O)(=O)Oc1ccc2c(NC(N)=O)c(C(=O)c3ccc(Cl)cc3Cl)oc2c1`, the Potency is reported as “inactive”.
With `NC(=O)C1CCCc2c1[nH]c1ccc(Cl)cc21` (stereo not given) the Potency was “inactive”.
In the case of `Cc1ccc(NC(=O)c2cccc(C(C)(C)C#N)c2)cc1Nc1ccc2ncn(C)c(=O)c2c1`, the Potency is reported as “inactive”.
For `CCOC(=O)N[C@@H]1CC[C@@H]2[C@@H](C1)C[C@H]1C(=O)O[C@H](C)[C@H]1[C@@H]2C=Cc1ccc(-c2cccc(F)c2)cn1`, the Potency was “inactive”.
With `COc1ccc(CC2=NN3C([C@@H](CCc4ccccc4)[C@@H](C)O)=NC(C)C3C(=O)N2)cc1OC` (stereo not given in full) the Potency was “inactive”.
In the case of `N[C@@H]1CONC1=O`, the Potency is reported as “inactive”.
With `CCn1cc(C(=O)O)c(=O)c2cc(F)c(N3CCNC(C)C3)c(F)c21` (stereo not given) the Potency was “inactive”.
With `Cn1c(=O)c(F)c(Nc2ccc(I)cc2F)c2c(=O)n(C[C@@H](O)CO)cnc21` the Potency was “inactive”.
In the case of `CC(C)OC(=O)C1=CN(C(=O)c2ccc(F)c(F)c2)CC(C)(C)c2c1[nH]c1ccccc21`, the Potency is reported as “inactive”.
For `CCC(C)N(C)C(=O)c1cc2ccccc2c(-c2ccccc2Cl)n1` (stereo not given), the Potency was “inactive”.
With `CCc1cc(Nc2nccc(-c3c(-c4ccc(OC)c(C(=O)Nc5c(F)cccc5F)c4)nc4ccccn34)n2)c(OC)cc1N1CCC(N2CCN(S(C)(=O)=O)CC2)CC1` the Potency was 26.4 µM (active).
In the case of `CC(=O)NC(C)c1ccc(Oc2ccc(OC(C)C)cc2)cc1` (stereo not given), the Potency is reported as “inactive”.
With `C[C@H](NC(=O)Cc1cc(F)cc(F)c1)C(=O)N[C@@H]1C(=O)N(C)c2ccccc2-c2ccccc21` the Potency was “inactive”.
With `CNCc1ccc(-c2[nH]c3cc(F)cc4c3c2CCNC4=O)cc1` the Potency was “inactive”.
With `CCCC(CCC)C(=O)O` the Potency was “inactive”.
For `O=C1CCC(N2C(=O)c3ccccc3C2=O)C(=O)N1` (stereo not given), the Potency was “inactive”.
For `CC(C)C[C@H](NC(=O)[C@@H](O)[C@H](N)Cc1ccccc1)C(=O)O`, the Potency was “inactive”.
With `COc1ccccc1-c1cccc(-c2c(O)c3cc(C#N)c(Cl)cc3[nH]c2=O)c1` the Potency was “inactive”.
With `CCCc1nn(C)c2c(=O)[nH]c(-c3cc(S(=O)(=O)N4CCN(C)CC4)ccc3OCC)nc12` the Potency was “inactive”.
For `Cn1cnc2c(F)c(Nc3ccc(Br)cc3Cl)c(C(=O)NOCCO)cc21`, the Potency was “inactive”.
In the case of `Cc1cc([C@@H](C)Nc2ccccc2C(=O)O)c2nc(N3CCOCC3)cc(=O)n2c1`, the Potency is reported as “inactive”.
With `Cc1cc(Nc2nc(N[C@@H](C)c3ncc(F)cn3)ncc2Cl)n[nH]1` the Potency was “inactive”.
In the case of `CCC(C)(C)C(=O)O[C@H]1C[C@@H](C)C=C2C=C[C@H](C)[C@H](CC[C@@H]3C[C@@H](O)CC(=O)O3)[C@H]21`, the Potency is reported as “inactive”.
For `Cc1ccnc(NS(=O)(=O)c2ccc(NC(=O)Nc3ccc(S(=O)(=O)Nc4nccc(C)n4)cc3)cc2)n1`, the Potency was “inactive”.
In the case of `NNCCc1ccccc1`, the Potency is reported as “inactive”.
In the case of `Cc1ccc(-n2nc(C(C)(C)C)cc2NC(=O)Nc2ccc(OCCN3CCOCC3)c3ccccc23)cc1`, the Potency is reported as “inactive”.
For `Cc1oncc1C(=O)Nc1ccc(C(F)(F)F)cc1`, the Potency was “inactive and 11.8 µM (active)”.
In the case of `CCn1c(-c2nonc2N)nc2cnc(Oc3cccc(NC(=O)c4ccc(OCCN5CCOCC5)cc4)c3)cc21`, the Potency is reported as 14.8 µM (active).
With `C1COC(NC(C2CC2)C2CC2)=N1` the Potency was “inactive”.
In the case of `CN(C)C(=O)c1ccc(S(=O)(=O)c2ccc(NC(=O)[C@@](C)(O)C(F)(F)F)c(Cl)c2)cc1`, the Potency is reported as “inactive”.

Source: PubChem BioAssay (NCATS)
Potency is the fitted concentration of half-maximal effect.
